Screening results (PubChem BioAssay)
PLC-gamma1 inh – PLC-gamma1 (human) inhibition, primary screen | 370,000 compounds, 0.84% hits | purified PLC-gamma1, fluorogenic substrate, fluorescence | P19174 | inhibition, % at 12.2 µM | AID 720700; in the data active means inhibition above about 9.5%
KLK7 zymogen act – activators of human kallikrein-7 zymogen | P49862 | purified proKLK7, EDANS-DABCYL substrate fluorescence; 100% is mature enzyme control, 0% vehicle | activation, % at 7 µM | 370,000 compounds, 0.9% hits | AID 652039;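 active means activation above the mean of all tested compounds plus 3 SD, computed per campaign excluding outliers beyond control limits, cut at about 13% in these data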
Target sequence (P49862 whole entry, looked up): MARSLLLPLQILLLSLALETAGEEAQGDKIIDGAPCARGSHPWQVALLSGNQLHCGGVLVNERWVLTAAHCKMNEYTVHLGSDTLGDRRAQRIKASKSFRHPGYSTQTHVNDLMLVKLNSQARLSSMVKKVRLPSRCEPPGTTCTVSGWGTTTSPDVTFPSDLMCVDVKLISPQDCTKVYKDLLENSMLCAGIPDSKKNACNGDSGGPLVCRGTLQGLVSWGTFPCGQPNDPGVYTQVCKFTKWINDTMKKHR
ADAM17 inh – inhibits human ADAM17 | P78536 | recombinant ADAM17, EDANS/DABCYL FRET peptide cleavage | inhibition, % at 6.95 µM | 370,000 compounds, 0.83% hits | AID 720648;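 active means inhibition above the mean of compounds lying between control limits plus 3 SD, set per campaign, cut at about 8.5% in these data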;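 further: 0% = DMSO-only wells as the low control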
HGIII-sPLA2 inh – Inhibits HGIII-sPLA2 liposome hydrolysis, primary screen; Q9NZ20; QFRET BODIPY PC-A2 liposome hydrolysis, fluorescence; 370,000 compounds, 0.56% hits; inhibition, % at 12.2 µM;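 active means inhibition above mean plus 3 SD of compounds lying within the high and low control bounds, cut at about 19% in these data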;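 further: 0% = median of test compound wells and 100% = no enzyme DMSO wells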
ADAM10 inh – inhibits human ADAM10; recombinant ADAM10, EDANS/DABCYL FRET peptide cleavage, 3 h; inhibition, % at 7 µM; 370,000 compounds, 0.62% hits; AID 720582;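 active means inhibition above a per-campaign cutoff equal to the mean of compounds falling between control-based bounds plus 3 SD, cut at about 20% in these data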;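 further: 0% = DMSO wells while the 100% control is not disclosed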
PLC-beta3 inh – blocks human PLC-beta3 enzyme activity. 370,000 compounds, 0.18% hits. Purified PLC-beta3, fluorogenic substrate, fluorescence. AID 720704. Q01970. inhibition, % at 12.2 µM; in the data active means inhibition above about 11%;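 further: 0% = median of compound wells on plate and 100% = full blocker control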
proKLK7 act conf – proKLK7 activation, confirmation | shares compounds with KLK7 zymogen act | purified proKLK7, EDANS-DABCYL substrate fluorescence; scaled: vehicle 0, mature enzyme 100 | activation, % at 7 µM | 3,200 compounds, 68% hits | AID 686949;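 active means activation, as change over the incubation, above the mean of all tested compounds plus 3 SD, cut at about 13% in these data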
EDANS interfere – counter-screen for kallikrein-7 activators: EDANS-DABCYL optical interference. shares compounds with KLK7 zymogen act. EDANS-DABCYL substrate fluorescence interference, no enzyme, 4 h; solvent 0%, active enzyme control 100%. activation, % at 7 µM. 3,200 compounds, 80% hits;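 active means activation above the all-compound mean plus 3 SD, ignoring values outside control-based bounds, cut at about 4.8% in these data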;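 further: value is the 4 h activation minus the activation read at time zero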
EDANS interf – counter-screen for kallikrein-7 activators: EDANS-DABCYL interference, dose response; AID 720493; shares compounds with KLK7 zymogen act; EDANS-DABCYL peptide fluorescence interference, no enzyme; 250 compounds, 20% hits; EC50, µM;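 active means compounds that raise the fluorescence signal in this interference counterscreen, with EC50 at or below 10 µM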;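 further: intact quenched peptide substrate alone read at 355 nm excitation and 520 nm emission; signal is fluorescence gain from T0 to T4 after four hours at room temperature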
Active calls of the source: *; i = inactive; x = no result given. Most compounds without a hit are left out; they make up all but 3.4% or so of the library.

SMILES	PLC-gamma1 inh	KLK7 zymogen act	ADAM17 inh	HGIII-sPLA2 inh	ADAM10 inh	PLC-beta3 inh	proKLK7 act conf	EDANS interfere	others
O=C(Nc1ccccc1)c1cccc(NC(=O)c2ccco2)c1	0	0	-5	-4	2	3	x	x
COc1ccc(-c2c(C)c3ccc(O)cc3oc2=O)cc1OC	i	36*	i	-7	i	i	69*	74*
O=C(CCCN1C(=O)/C(=C\c2cccs2)SC1=S)Nc1ccc(O)cc1C(=O)O	-1	0	-4	-24	2	-6	x	x
O=C(COC(=O)c1ccc2[nH]c3c(c2c1)CCCC3)Nc1ccccc1Cl	-3	0	0	-5	-12	-7	x	x
CN(c1ccccc1)S(=O)(=O)c1cccc(NC(=O)c2ccc3ncsc3c2)c1	4	0	4	-15	13	-7	x	x
CN1c2ccccc2-c2nc3ccccc3n2C1c1cccs1 (stereo not drawn)	i	40*	i	-7	i	i	-12	-11
CCOC(=O)N1CCN(C(=O)c2cc3c(s2)-c2ccccc2OC3)CC1	i	32*	i	-3	i	i	-12	2
CNc1cncc(-c2ccc(C)cc2)n1	-409	30*	i	1	i	i	41*	41*
CCc1ccc(NCc2nc3ccccc3c(=O)[nH]2)cc1	-11	0	-7	-10	-17	-11	x	x
CCN1CCN(S(=O)(=O)c2ccc3c4c(cccc24)C(=O)N3CC)CC1	i	56*	-350	9	i	i	44*	46*
CNc1cncc(-c2cc(OC)c(OC)c(OC)c2)n1	-450	25*	i	15	i	i	16*	22*
CCC1(CC)NC(=O)N(CC(=O)N2N=C(c3ccc(Cl)cc3)CC2c2ccco2)C1=O (stereo not drawn)	0	1	0	-20	2	-3	x	x
Cc1ccccc1C(=O)N[C@H](C(=O)N1CCC[C@H]1C(=O)NCCc1ccccc1Cl)C1CCCCC1	2	0	-4	-2	-7	0	x	x
COc1ccc(S(=O)(=O)N(CC(=O)NCc2ccncc2)Cc2ccccc2)cc1	-2	0	0	-2	2	-3	x	x
Cn1c(NC2=NC3(CCCC3)C3=C(CCCC3=O)N2)nc2ccccc21	-192	x	-26	-6	-160	-252	x	x
N#Cc1ccccc1COC(=O)c1cccc(S(=O)(=O)N2CCCC2)c1	1	0	-1	-9	0	2	x	x
O=C(NCc1ccccc1)c1cccc(NC(=O)C2CC2)c1	4	0	-4	6	-16	0	x	x
CNC(=O)CCc1nc(-c2ccc(C(C)C)cc2)no1	1	x	-3	0	-4	1	x	x
COc1cccc(/C(C)=N/NS(=O)(=O)c2ccc(Cl)cc2)c1	3	0	-5	3	-5	0	x	x
CC1CN(CC(=O)Nc2nc(-c3ccc(Cl)cc3)cs2)CC(C)O1 (stereo not drawn)	2	50*	-2	-10	6	-7	1	1
C[C@H]1[C@@H](OC(=O)NC2CCC2)CC[C@@]23CCCN2C(=O)CCC[C@@H]13	-1	x	-4	2	1	0	x	x
CCN1C(=O)c2cccc3c(S(=O)(=O)N4CCNCC4)ccc1c23	i	171*	-206	0	i	i	57*	68*
COc1ccc(OC)c(/C=N/NC(=O)c2cc[n+](Cc3ccccc3)cc2)c1	-36	45*	-9	-2	-29	-33	79*	81*
CC(=O)Nc1ccc(-c2cc(C(=O)O)c3cc4ccccc4cc3n2)cc1	-45	1	-49	-5	-194	-52	x	x
COC(=O)c1cc(=O)nc2sc3cc(OC)ccc3n12	-354	29*	-5	10	-52	-470	22*	24*
SMILES	PLC-gamma1 inh	KLK7 zymogen act	ADAM17 inh	HGIII-sPLA2 inh	ADAM10 inh	PLC-beta3 inh	proKLK7 act conf	EDANS interfere	others
Cc1cccn2c(=O)c(/C=C(\C#N)C(N)=O)c(N3CCN(Cc4ccc5c(c4)OCO5)CC3)nc12	-130	15*	-297	0	i	-138	3	3
C=CCOc1ccc(/C(O)=C2/C(=O)C(=O)N(CCCN3CCOCC3)C2c2ccc(OC)cc2)cc1 (stereo not drawn)	-2	0	3	-4	2	-2	x	x
COCCNC(=O)c1ccc(CS(=O)(=O)c2cccc(C(F)(F)F)c2)o1	1	0	4	-8	-1	-2	x	x
O=C(NCCc1ccc(F)cc1)c1coc(=O)c(Br)c1	-122	13*	-188	6	-463	-149	30*	29*
COc1ccc(OC)c(/C=N/NC(=O)C(=O)N2CCCCCC2)c1	-30	51*	-17	7	-61	-49	48*	45*
Cc1ccc(-c2cnc(-c3ccncc3)o2)cc1	i	74*	i	0	i	i	65*	70*
CCC(=O)Nc1c(OC(=O)CC)ccc2c(C)cc(=O)oc12	i	273*	i	2	i	i	256*	254*
O=c1c(-c2ccccc2)coc2c(CN3CCCC3)c(O)ccc12	i	67*	i	-4	i	i	39*	49*
COC(=O)N[C@H]1CC=C[C@@H]1Cc1cccc(Oc2ccccc2)c1	-1	0	-4	-1	-9	-5	x	x
